Pf Dd2 growth – inhibitors of Plasmodium falciparum Dd2 growth. P. falciparum Dd2 growth, SYBR Green, 72 h. 4.3% of 120,000 active. Potency, µM (highest dose often 28.9 µM), for inactives: at the top dose activity, negative = inhibition, actives largely listed as inhibitors; active = well fitted inhibition curve with a large enough effect;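 note: plate controls were DMSO vehicle for no effect and reference drug for full effect; nearly all actives have a fitted effect of over 65% in size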
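Infected erythrocytes (Dd2, 0.3% parasitemia, 2.5% hematocrit final) are added to compound in RPMI-1640/Albumax II medium, grown 72 h at 37C in low oxygen, then lysed with saponin/Triton-X containing SYBR Green and read by fluorescence.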
* hit, by the source's call; i = inactive; [ ] = remark or other dose. Shown is part of a subset that was picked to be rich in hits. Potency is the fitted concentration of half-maximal effect.

SMILES	Pf Dd2 growth
COc1ccc(OC)c(NC(=O)N2CC(C)Oc3ccc(C)cc32)c1 (configuration not stated)	-24.5%
O=S(=O)(c1ccc(F)cc1)N1CCC2(CC1)CC(N1CCOCC1)CCO2 (configuration not stated)	i
O=C(NC1CCN(c2cc(-c3ccc(Cl)cc3)[nH]n2)C1)c1ccncc1 (configuration not stated)	i
Cc1ccc(S(=O)(=O)N2CCC(C(=O)Nc3ccc(Oc4ccccc4)cc3)CC2)cc1	-0.6%
Cc1cnc(C2CCC2)n1CC1CCN(C(=O)C(C)c2ccccc2)CC1 (configuration not stated)	8.91µM*
Cc1nc2c(C(=O)NCCc3ccccc3)c[nH]n2c(=O)c1Cc1ccc(F)cc1Cl	17.6%
CN(C)C[C@@H]1CN(C)C[C@H]1NC(=O)CCCc1ccccc1	-0.3%
CC(C)C[C@@H]1N[C@H](C(=O)NC2CCC2)Cc2cn(Cc3ccncc3)c3cccc1c23	-28.3%[44.1 µM]
Cc1ccccc1CNC(=O)c1ccc(Cn2c(SCc3cccc(F)c3)nc3cccnc32)cc1	-16.2%
COc1ccc(CN2C[C@@H]3C(C(=O)Nc4ccccc4)=NO[C@@H]3C2)cc1OC	i
Cc1ccc(/C=C/c2onc(C)c2S(=O)(=O)N2CCC(C(=O)Nc3cc(C)ccc3C)CC2)cc1	11.4%
COc1ccc(CNC(=O)C[C@@H]2CCNC[C@@H]2Cc2cc(-c3ccc(C(C)(C)C)cc3)on2)cc1	-17.8%
CCCCCC(=O)Nc1nc2c(s1)C[C@@H]1[C@](C)(CO)[C@H](O)CC[C@@]1(C)[C@@H]2CC(=O)NCc1cc(F)cc(F)c1	7.94µM*
CCOC(=O)c1ccc(N2C(=O)c3n[nH]c(-c4cccs4)c3C2c2cccc(O)c2)cc1 (configuration not stated)	-18.4%
CCC(C)NC(=O)C1CCN(C(=O)c2cc3sccc3n2Cc2ccc(Cl)cc2)CC1 (configuration not stated)	i
O=C(NCC1CCN(c2cc(-c3ccccc3)[nH]n2)CC1)c1ccc[nH]1	-24.5%
CC(C)c1noc(C2CCCN(C(=O)C3CCCCC3)CCC(=O)NCC2)n1 (configuration not stated)	-16.1%
COc1ccc(CC(=O)Nc2ccc(=O)n3c2[C@@H]2C[C@@H](CN(C(=O)Nc4ccc(OC)cc4)C2)C3)cc1	24.9%
CNC(=O)C1CCN(C(=O)N2CC(C)Oc3ccc(C)cc32)CC1 (configuration not stated)	-6.9%
COc1ccc(OC)c(S(=O)(=O)N2Cc3ccccc3CC2C(=O)Nc2ccc(Cl)cc2)c1 (configuration not stated)	i
COC(=O)c1ccc2nc(C[C@@H]3C[C@@H](C(C)C)[C@H](CN)C=C3C)[nH]c2c1	-16.0%[44.1 µM]
O=c1c2c(CO)c(-c3ccccc3)nn2ccn1CCOc1ccccc1	-20.7%
COc1cccc(N2CC(C(=O)N3CCC(C#N)CC3)NC2=O)c1 (configuration not stated)	-5.4%[44.1 µM]
CCCNC(=O)c1c(OCC2CC2)cc(=O)n2c1CCCCC2	19.6%
Fc1ccccc1-c1cnc2n[nH]c(-c3ccc4c(c3)OCO4)c2n1	i
SMILES	Pf Dd2 growth
O=C(Nc1ccccc1F)C(Cc1ccccc1)n1cccc1 (configuration not stated)	4.7%
N#Cc1ccc(C(=O)Nc2ccc3ncnc(N4CCCCC4)c3c2)cc1	i
COc1ccccc1N1CCN(S(=O)(=O)CCNC(=O)COc2ccccc2F)CC1	i
CCOc1ccccc1CNC(=O)c1cccn1-c1nnc(N2CCCCC2)s1	-13.1%
CCOc1ccc(CC(=O)NCCn2ccn3nc(-c4ccc(C)cc4C)cc3c2=O)cc1	-21.2%
CCOC(=O)C1CCN(c2cc3c(cc2NC(=O)c2ccc(OC)c(OC)c2)n(C)c(=O)n3C)CC1	8.91µM*
CCC(Oc1ccccc1)C(=O)Nc1ccc2oc(-c3ccc(OC)cc3)nc2c1 (configuration not stated)	-15.9%
Cc1ccc(S(=O)(=O)c2nnn3c2nc(N2CCC(C)CC2)c2cc(Cl)ccc23)cc1C	11.2µM*
CCc1cccc2c(C(CC(=O)NC(C)CC)c3ccc(OC)c(OC)c3)c[nH]c12 (configuration not stated)	-4.2%
CCOCC1(c2nc3c([nH]2)CCCNC3=O)CCC1	0.8%
Cc1cc(-c2ccc(S(=O)(=O)Nc3cccc(C(F)(F)F)c3)s2)on1	1.5%
CN1CCN(S(=O)(=O)c2cc(Br)cc(C(=O)O)c2)CC1	-6.5%
O=C(COc1cccc(-c2nnc3n2CCCC3)c1)Nc1ccc(Cl)cc1F	-29.2%
COc1ccc2c(c1)-c1nc(NC(=O)c3cc(Cl)ccc3OC)sc1CC2	-2.4%
O=C(Cc1cccn1-c1ccc(Cl)cc1)N1CCCC1	-25.9%
O=C(NCCCc1nc2ccccc2n1Cc1c(F)cccc1Cl)C1CCCCC1	0.9%
CCCOc1ccc(-c2nn(-c3ccccc3)cc2C2NC(=O)NC(C)=C2C(=O)OC)cc1 (configuration not stated)	10µM*
CN(Cc1noc2c1CCCC2)C(=O)C1CCN(C(=O)C2CC2)CC1	-17.4%
Cc1ccc(NC(=O)CCCN2C(=O)COc3ccc(C)cc32)c(Cl)c1	i
COc1ccc(Nc2nc(-c3ccccc3F)nc3ccccc23)cc1OC	i
COc1ccccc1N1CCN(C(=O)c2cn(CC(C)C)c(=O)c3c2c2ccccc2n3C)CC1	7.94µM*
COC(=O)c1ccc2nc(CO[C@H]3CN(Cc4ccc5c(c4)OCO5)C[C@H]3F)[nH]c2c1	8.91µM*
COCCNC(=O)c1ccc2c(c1)N(C)C(CC(=O)NCc1ccccn1)CO2 (configuration not stated)	5.3%
O=C1NC2(CCCN(C(=O)c3cccnc3)C2)COc2ccccc21 (configuration not stated)	i
N#Cc1ccc(CN2CCC3(CC2)COc2ccccc2NC3=O)cc1	10µM*
SMILES	Pf Dd2 growth
Cc1ccc(CC(=O)N2CCCN(c3cc(-c4ccccc4)[nH]n3)CC2)cc1	i
O=C1NC(=NC2CCCCC2)C2(CCN(CC3CCCCC3)C2)N1c1cc(F)cc(F)c1 (configuration not stated)	5.01µM*
O=C(Nc1ccc2c(c1)OCCO2)N1CCC(Cc2nc(-c3cccnc3)n[nH]2)C1 (configuration not stated)	3.55µM*
COc1ccc(C2(C(=O)N3CCCCCNC(=O)CC3c3ccccc3)CC2)cc1 (configuration not stated)	-29.2%
COc1ccc(-c2nc3c(c(=O)[nH]2)CCN(C(=O)COc2ccc(F)c(F)c2)C3)cc1	1.0%
O=c1n(-c2ccc(Cl)cc2)nc2n1CCN([S+](=O)([O-])c1ccccc1)C2	90.3%
CCOc1ccc(-c2cccc(NS(=O)(=O)c3ccc(F)cc3F)c2)nn1	59.4%[0.594 µM]
COCCn1c(C2CCCNC2)n[nH]c1=O (configuration not stated)	-13.7%
Cc1cccc(C(=O)N2CCC(Cc3nncn3CC3CC3)CC2)c1	-18.5%
CCc1cccc(C)c1NC(=O)C1CCN(S(=O)(=O)c2cccc3nonc23)CC1	14.1%
CCc1nn(CC(=O)Nc2c(C)cc(C)cc2C)c(=O)c2cc3sccc3n12	-7.6%
CCOc1ccccc1C(=O)NC1CCN(c2cnn(CC)c(=O)c2)CC1	-14.9%
O=C(COc1ccc([N+](=O)[O-])cc1)Nc1cccc2cccnc12	13.8%
Cc1ccc(C2=NC3(CCN(C(=O)Cc4ccc(F)cc4)CC3)ON2)cc1	-12.9%
Cc1cccc(C(=O)n2nc(-c3cccnc3)nc2NCc2ccccc2)c1	38.1%
Cc1cccc2cc(-c3nc(-c4cccs4)no3)c(=O)oc12	29.3%
O=C(Cc1ccccc1)N1CCC[C@H]1c1nc(-c2ccccc2)no1	10µM*
COCCN[C@@H]1C[C@@H]2c3[nH]c4ccccc4c3C[C@@H](C(=O)OC)N2[C@H](c2cccc(OC)c2)C1	5.01µM*
